# Source: PubChem
# Shown are actives, neighbours in structure and some others; about 1.5% of the full set was active somewhere.
# dFosB activator – activators of mouse delta FosB homodimer | purified delta FosB, TAMRA-CDK5 oligo fluorescence polarization; percent of positive-control signal above neutral wells | activation, % at 25 µM | 340,000 tested, 0.99% active;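 active = mean activation above about 17%, with every replicate also reaching it, limit read from the data, passing the limit was not always enough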
# RAD54 branch – RAD54 (human) branch migration inhibition; RAD54 Holliday junction branch migration, FAM/BHQ fluorescence; inhibition, % at 10.4 µM; 360,000 tested, 0.14% active;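 active = mean normalized replicate activity at least 40 and at least half of replicates scoring 40 or more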;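 also: 0% = median of neutral control wells and 100% = median of positive control wells; inhibitors cause a drop in the FAM fluorescence signal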
# Target sequence (Q92698 whole entry, looked up): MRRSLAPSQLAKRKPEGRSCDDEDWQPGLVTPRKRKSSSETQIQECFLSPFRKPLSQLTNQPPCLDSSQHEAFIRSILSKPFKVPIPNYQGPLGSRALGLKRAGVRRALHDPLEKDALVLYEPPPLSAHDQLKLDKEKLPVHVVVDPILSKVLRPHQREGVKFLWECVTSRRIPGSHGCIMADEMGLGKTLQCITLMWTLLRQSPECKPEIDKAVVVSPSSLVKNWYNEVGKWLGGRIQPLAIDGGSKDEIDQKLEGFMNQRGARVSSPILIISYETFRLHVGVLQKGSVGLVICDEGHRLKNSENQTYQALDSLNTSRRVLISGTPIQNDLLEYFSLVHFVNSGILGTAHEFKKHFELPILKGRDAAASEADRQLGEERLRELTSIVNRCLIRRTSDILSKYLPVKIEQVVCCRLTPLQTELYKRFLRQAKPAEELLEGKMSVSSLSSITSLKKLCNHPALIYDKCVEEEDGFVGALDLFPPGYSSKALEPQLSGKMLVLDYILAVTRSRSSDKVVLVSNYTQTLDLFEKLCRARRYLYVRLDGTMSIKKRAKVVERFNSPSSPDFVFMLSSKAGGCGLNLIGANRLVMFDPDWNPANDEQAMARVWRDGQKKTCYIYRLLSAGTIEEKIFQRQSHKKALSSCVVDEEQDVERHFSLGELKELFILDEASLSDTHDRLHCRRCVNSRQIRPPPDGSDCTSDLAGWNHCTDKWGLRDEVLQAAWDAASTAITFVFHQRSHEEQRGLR
# F508del corr – CFTR F508del correction in bronchial cells; CFBE cells, YFP halide quenching; stimulated with forskolin plus potentiator P3; % fluorescence drop versus neutral controls; activity (quench increase), % at 7.58 µM; 350,000 tested, 0.36% active; AID 720511;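 active = mean added fluorescence quench of at least 8% versus neutral control, with both replicates also reaching 8%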;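 also: cells transiently co-express mutant CFTR-F508del with the halide-sensitive YFP; corrector assay measuring rescue of mutant channel to the surface after 24 h compound exposure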
# RAD52 inh – inhibitors of human RAD52 DNA annealing. 360,000 tested, 0.46% active. recombinant RAD52 DNA annealing, FRET fluorescence. inhibition, % at 18.7 µM. P43351;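 active = every replicate showing at least 50% inhibition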
# Glyco luc inh – blocks N-linked glycosylation in D54 reporter cells | 360,000 tested, 0.23% active | D54 ERlucT glycosylation luciferase reporter, 24 h; percent of 100 nM tunicamycin response | reporter increase, % at 12.5 µM;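 active = mean luciferase reporter signal, scaled so untreated is 0 and the glycosylation-blocking control 100, at or above a set limit in every replicate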;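 also: luciferase carries N-glycosylation sites so blocking glycosylation raises the light; 0% = median of neutral control wells and 100% = median of 100 nM tunicamycin wells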
# PvdQ acylase – blocks Pseudomonas aeruginosa PvdQ acylase activity; purified PvdQ acylase, fluorescence plate reader; inhibition, % at 10 µM; 340,000 tested, 0.063% active; AID 488965; in the data active = inhibition above about 30%, passing the limit was not always enough;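 also: 0% = vehicle neutral wells and 100% = reference inhibitor wells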
# DNA binder FP – DNA binding artifact in RAD52 counter-screen | Salmon sperm DNA/acridine orange FP displacement | AID 652128 | shares compounds with RAD52 inh | AC50, µM | 1,000 tested, 8% active;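 active = fitted half-maximal concentration for signal loss at or below twice the highest dose tested, in every separate run, actives reach about 64 µM in these data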
# Numbers without * were called inactive; i = inactive; ? = inconclusive; / = not tested or not shown; ! = not active in a repeat.
SMILES,dFosB activator,RAD54 branch,F508del corr,RAD52 inh,Glyco luc inh,PvdQ acylase,DNA binder FP
C[C@@H]1CN([C@@H](C)CO)C(=O)c2cccc(NS(=O)(=O)c3ccc(F)cc3)c2O[C@@H]1CN(C)C(=O)Nc1ccc2c(c1)OCO2,/,-1,3,8,/,/,/
Cc1noc(C)c1NC(=O)N(C)C[C@H]1Oc2ccc(NC(=O)Cc3ccccc3)cc2CC(=O)N([C@H](C)CO)C[C@H]1C,/,-5,3,-5,/,/,/
CNC(=O)C1=C(C)Nc2nc3ccccc3n2C1c1ccc(F)cc1 (stereo unspecified),-4,0,2,-3,2,-14,/
CC(=O)N1CCN(c2ccc(N)cc2)CC1,2,7,-1,58*,2,-14,i
NC(N)=Nc1nc(-c2ccccc2)c2ccccc2n1,-29,51*,0,64*,9,-14,i
NC(=S)NN=C1c2cc(OCCN3CCOCC3)ccc2-c2ccc(OCCN3CCOCC3)cc21,39*,/,-1,87*,1,-17,i
CCN(C(=O)COC(=O)c1cc(-c2ccccc2)nc2ccc(Br)cc12)C1CCS(=O)(=O)C1 (stereo unspecified),-11,/,-1,3,-1,10,/
CCCCc1nc2sc3c(SCC(=O)NCc4ccco4)ncnc3c2c2c1CCC2,-16,-10,/,/,-2,-8,/
O=C1CC(C(=O)Nc2ccc(Br)cc2)S/C(=N\N=C\c2ccco2)N1 (stereo unspecified),15,/,1,-8,2,10,/
COc1cccc2nc3c(C(=O)NCCN(C)C)cccc3cc12,-39,/,5,81*,49*,-12,34µM*
CCN(CC)CC(O)Cn1c(C)c(-c2ccccc2)c2cc([N+](=O)[O-])ccc21 (stereo unspecified),10,24,4,64*,1,-15,i
CCN1CCN(Cc2ccc(NC(=O)c3cc(NC(=O)c4cnnc5ccccc45)cc(OC)c3)cc2C(F)(F)F)CC1,10,22,-1,70*!,-1,9,i
C[C@H](CO)N1C[C@H](C)[C@@H](CN(C)C(=O)Nc2ccc(C(F)(F)F)cc2)OCCCC[C@H](C)Oc2ccc(NC(=O)C3CCCCC3)cc2C1=O,/,-21,-1,-18,/,/,/
CC(=O)Nc1ccc(CNc2nc(NC(C)C)nc3cc(-c4ccccc4)sc23)cc1,/,-7,1,97*,-8,/,i
CCN(CC)c1ccc(/C=N/NC(=O)c2ccccn2)cc1,-2,14,2,-2,-5,-17,/
CC/C(=N\O)c1c(O)c2c(n(-c3ccccc3)c1=O)CCCC2,6,/,/,54*,1,16,i
OC(CN1CCNCC1)Cn1c2ccccc2c2ccccc21 (stereo unspecified),2,19,1,79*,-3,-5,i
O=c1[nH]c2cc([N+](=O)[O-])ccc2c2ccccc12,2,/,1,-17,5,0,/
COc1cc2c(cc1OC)CN1CCc3cc(OC)c(OC)cc3C1C2 (stereo unspecified),/,84*,-2,74*,-1,/,i
O=C(NCC1CCCO1)c1nnc(Cc2ccc(F)cc2)o1 (stereo unspecified),1,3,1,53*,-2,-1,i
NC1(N2SC(S)=C3CCCC=C32)CCCCC1,/,/,-3,86*,/,/,i
CN(C)CCN(C(=O)c1cccs1)c1nc2cc3c(cc2s1)OCCO3,15,31,2,28,12,-7,/
Cc1ccc(S(=O)(=O)N[C@H]2CC[C@H](CCNC(=O)C3CCOCC3)O[C@@H]2CO)cc1,/,-10,2,2,/,/,/
CN(C)CCNC(=O)c1cccc(-c2cnc3c(NC=O)cc(-c4cc(F)c(F)c(F)c4)cn23)c1,/,34,0,67*,-10,/,i
COc1ccc(CCn2c(=N)c(C(=O)NC3CCCC3)cc3c(=O)n4ccccc4nc32)cc1,-14,34,-1,34,1,-2,/
SMILES,dFosB activator,RAD54 branch,F508del corr,RAD52 inh,Glyco luc inh,PvdQ acylase,DNA binder FP
COc1ccc2nc(N(CCN(C)C)C(=O)c3ccc4ccccc4c3)sc2c1,4,9,1,54*,-3,-4,i
O=C(C1CC1)N1C[C@@H]2N[C@H](C1)C2c1ccc(-c2cccc(F)c2)cc1 (stereo partly specified),/,/,2,/,/,/,/
C[C@@H]1CCCCO[C@H](CN(C)C(=O)Nc2ccc(F)cc2)[C@@H](C)CN([C@@H](C)CO)C(=O)c2cc(N(C)C)ccc2O1,/,/,-2,/,/,/,/
C[C@@H]1CN([C@@H](C)CO)C(=O)CCCn2cc(nn2)CO[C@@H]1CN(C)S(C)(=O)=O,/,/,1,/,/,/,/
Cc1ccc(C)c(NC(=O)Cc2coc3cc4c(cc23)CCC4)c1,-3,11,/,/,1,0,/
CN1CCN(c2ccc(CNC(=O)c3ccc(-c4ccc(F)c(F)c4)c4ccoc34)cc2)CC1,/,3,2,54*,-9,/,i
CCOC(=O)c1c(NC(=O)C[n+]2ccc(Cc3ccccc3)cc2)sc(C)c1C,2,/,3,50*,0,-11,i
CCN1CCN(CCCNC(=O)c2ccc(/C=C3/Sc4ccccc4N(Cc4ccccc4F)C3=O)cc2)CC1,-359,54*,-4,76*,-7,-12,i
CCS(=O)(=O)NCC[C@H]1CC[C@@H](NC(=O)C2CCC2)[C@H](CO)O1,/,1,-1,-13,/,/,/
C[C@@H]1CCCCO[C@H](CN(C)Cc2ccc3c(c2)OCO3)[C@H](C)CN([C@H](C)CO)C(=O)c2cc(NS(=O)(=O)c3cn(C)cn3)ccc2O1,/,2,4,/,/,/,/
O=C(Nc1ccc(F)cc1)N1CC(=O)N2[C@H](CO)[C@@H](c3ccc(-c4ccc(F)cc4)cc3)[C@@H]2C1,/,/,2,-17,/,/,/
CN(C)CCCNC(=O)c1ccc(-c2cc3nc(NCc4cccnc4)n(C)c(=O)c3s2)cc1,/,35,3,76*,2,/,i
CC(C(=O)c1ccc(-c2ccccc2)cc1)[n+]1cccc(NC(=O)c2ccccc2)c1 (stereo unspecified),2,?,0,58*,1,-18,i
C[C@@H]1CCCCO[C@@H](CN(C)Cc2ccc(C(F)(F)F)cc2)[C@H](C)CN([C@H](C)CO)C(=O)c2cc(NC(=O)Nc3ccc(F)cc3)ccc2O1,/,-2,-1,-13,/,/,/
CN1CCN(c2ccc(NC(=O)c3ccc(-c4cccc([N+](=O)[O-])c4)o3)cc2)CC1,2,/,2,58*,6,-15,i
CCOC(=O)c1c(C)n(-c2ccc(C)cc2)c2ccc(OCC(O)CNCCCO)cc12 (stereo unspecified),9,/,-6,83*,-5,-5,i
Nc1ccn([C@@H]2O[C@H](CNCc3cccc4c3sc3ccccc34)[C@@H](O)[C@H]2O)c(=O)n1,/,22,1,54*,3,/,i
Cc1ccc2nc(N(CCCN(C)C)C(=O)CN3C(=O)c4ccccc4C3=O)sc2c1,?,/,-4,62*,0,-14,i
CC(Oc1ccc2c3c(c(=O)oc2c1)CCCC3)C(=O)NCCN1CCOCC1 (stereo unspecified),-11,-2,2,-16,0,3,/
